Molecules are shown by their SMILES. About 83,000 compounds went through this panel and 20% of them were active in at least one assay; those are over-represented in the sample as a whole.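 Cells were grown in 96-well plates and exposed to the test compound at a single concentration for 48 hours; results are reported as percent growth, with values below 10 considered active.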 Unmarked numbers belong to inactive results. Calls of active or inactive are those of the source.

Among the test systems are HT29 colon; SNB-75 CNS; SNB-19 CNS; U251 CNS; PC-3 prostate; UACC-62 melanoma; LOX IMVI melanoma; SK-MEL-28 melanoma; SK-MEL-2 melanoma; EKVX NSCLC; SN12C renal; UO-31 renal; TK-10 renal; CAKI-1 renal; A498 renal; CCRF-CEM leukemia; MOLT-4 leukemia; SR leukemia; ACHN renal; SK-MEL-5 melanoma.
Assay in all cases: NCI-60 one-dose screen, 48 h (100 = growth as untreated, 0 = no growth, -100 = all killed)
Common to all, as to settings: 10 µM

On to `CC(=O)[C@H]1CC[C@H]2[C@@H]3CCC4=CC(=O)C=C[C@]4(C)[C@H]3CC[C@]12C`, for which the growth is 96.2% in the assay with HT29 colon; 90.3% with SNB-75 CNS; 114% in the assay with SNB-19 CNS; 95.1% in the assay with U251 CNS; 87.7% with PC-3 prostate; 80.3% in the assay with UACC-62 melanoma. The growth with LOX IMVI melanoma was 88.6%; with SK-MEL-28 melanoma it was 109%; in the assay on SK-MEL-2 melanoma, 102%; in the assay with EKVX NSCLC, 60.1%; in the assay with SN12C renal it was 95.9%; in the assay on UO-31 renal it was 88.5%. Moreover, the growth with TK-10 renal is 106%; in the assay on CAKI-1 renal, 87.8%; with A498 renal, 60.4%; with CCRF-CEM leukemia, 87.2%; in the assay on MOLT-4 leukemia it was 87.1%; in the assay with SR leukemia it was 84.4%.
Regarding `Cc1nc2oc3ccccc3c(=O)c2cc1C(=O)NCc1ccccc1`, the growth is 94.1% with HT29 colon; 80.9% with SNB-75 CNS; 84.9% in the assay with SNB-19 CNS; 64.7% in the assay with U251 CNS; 90.9% in the assay on PC-3 prostate; 31.1% with UACC-62 melanoma. The growth with LOX IMVI melanoma is 55.9%; in the assay with SK-MEL-28 melanoma it was 78.5%; in the assay with SK-MEL-2 melanoma it was 9.34% (active); with EKVX NSCLC, 69.3%; in the assay on SN12C renal it was 99%; with UO-31 renal, 63.3%. Besides, the growth in the assay on TK-10 renal is 87.6%; with ACHN renal, 63.3%; in the assay on CAKI-1 renal, 52%; in the assay with A498 renal, 92.5%; with CCRF-CEM leukemia, 76.9%; in the assay on MOLT-4 leukemia, 66.7%. The growth in the assay with SR leukemia is 69.7%.
In the case of `COc1ccc(-c2cc(-c3ccc(N(C)C)cc3)c(C#N)c(N3CCCC3)n2)cc1`, the growth with HT29 colon is 63.2%; in the assay with SNB-75 CNS, 99.7%; in the assay with SNB-19 CNS, 90.1%; in the assay on U251 CNS, 86%; in the assay with PC-3 prostate, 82.2%; with UACC-62 melanoma it was 102%. In addition, the growth in the assay on LOX IMVI melanoma was 34.2%; in the assay with SK-MEL-28 melanoma, 93.4%; with SK-MEL-2 melanoma, 84%; in the assay on EKVX NSCLC, 73.1%; in the assay on SN12C renal, 89.2%; in the assay on UO-31 renal, 81.7%. Moreover, the growth with TK-10 renal was 85.4%; in the assay with ACHN renal, 98.5%; in the assay with A498 renal, 106%; in the assay on CCRF-CEM leukemia it was 79.5%; in the assay with MOLT-4 leukemia it was 81.2%; in the assay with SR leukemia, 40.8%.
Regarding `CSc1nn(-c2ccccc2)c2ncnc(Oc3ccc(C)cc3)c12`, the growth in the assay on HT29 colon was 99.3%; in the assay with SNB-75 CNS, 75.1%; in the assay with SNB-19 CNS, 102%; in the assay with U251 CNS it was 91.2%; in the assay with PC-3 prostate it was 82.5%; in the assay on UACC-62 melanoma it was 99.6%. In addition, the growth was 95% in the assay with LOX IMVI melanoma; 99.5% with SK-MEL-28 melanoma; 75.3% in the assay on SK-MEL-2 melanoma; 88.8% with SN12C renal; 84.4% with UO-31 renal; 94.2% in the assay on TK-10 renal. The growth is 76% in the assay with ACHN renal; 84.8% in the assay on CAKI-1 renal; 67.8% in the assay with A498 renal; 90.5% in the assay with CCRF-CEM leukemia; 94.9% in the assay with MOLT-4 leukemia; 91.8% in the assay on SR leukemia.
On to `O=C(Nc1ccncc1)C(=O)c1cn(S(=O)(=O)c2cccc3ccccc23)c2ccccc12`, for which the growth with HT29 colon was 42.7%; in the assay with SNB-75 CNS, 76.5%; in the assay with SNB-19 CNS it was 80.5%; in the assay with U251 CNS it was 80.7%; in the assay on PC-3 prostate, 68.5%; in the assay with UACC-62 melanoma, 63.7%. Also, the growth with LOX IMVI melanoma is 61.5%; with SK-MEL-28 melanoma, 95.3%; with SK-MEL-2 melanoma it was 68.2%; with EKVX NSCLC, 46.9%; in the assay with SN12C renal, 92%; with UO-31 renal, 58.5%. For the same compound, the growth in the assay on TK-10 renal is 88.3%; in the assay on ACHN renal, 87.2%; in the assay on CAKI-1 renal, 60.4%; in the assay with A498 renal, 80%; with CCRF-CEM leukemia, 59.5%; in the assay with MOLT-4 leukemia, 69%. For the same compound, in the assay on SR leukemia, the growth is 21.2%.
Turning to `COc1ccc(/C(=C2/O[C@@H]([C@H]3COC(C)(C)O3)[C@H]3OC(C)(C)O[C@@H]23)c2cc(OC)c(OC)c(OC)c2)cc1O`, the growth in the assay with HT29 colon is 113%; with SNB-75 CNS it was 24.3%; in the assay with SNB-19 CNS, 27.6%; in the assay on U251 CNS, 61.2%; in the assay with PC-3 prostate, 29.4%; in the assay with SK-MEL-5 melanoma it was 61.8%. Also, the growth with UACC-62 melanoma was 82.9%; in the assay with LOX IMVI melanoma, 47.6%; in the assay with EKVX NSCLC, 101%; with SN12C renal, 84.5%; in the assay on UO-31 renal it was 123%; in the assay on TK-10 renal, 117%. Besides, the growth in the assay with ACHN renal is 49.5%; in the assay with CAKI-1 renal, 111%; with CCRF-CEM leukemia, 60.8%; with MOLT-4 leukemia, 60.5%; with SR leukemia, -13.6% (active).
Take `O=C(c1ccc(Cl)cc1Cl)N1CCOCC1`: the growth is 105% with HT29 colon; 81.8% with SNB-75 CNS; 103% in the assay on SNB-19 CNS; 105% in the assay with U251 CNS; 96.4% in the assay on PC-3 prostate; 101% in the assay with UACC-62 melanoma. Further, the growth in the assay with LOX IMVI melanoma was 96.8%; with SK-MEL-28 melanoma it was 110%; with SK-MEL-2 melanoma, 96.5%; in the assay on SN12C renal, 105%; with UO-31 renal, 83.4%; with TK-10 renal, 101%. Also, the growth with ACHN renal was 103%; with A498 renal it was 91.2%; with CCRF-CEM leukemia, 106%; with MOLT-4 leukemia, 99.1%.
`C#Cc1ccc(-n2c(/C=C/c3ccc(O)cc3)nc3ncccc3c2=O)cc1`: the growth in the assay with HT29 colon was 109%; with SNB-75 CNS, -1.11% (active); in the assay with SNB-19 CNS, 82%; in the assay with U251 CNS it was 62.5%; in the assay on PC-3 prostate it was 65.3%; with UACC-62 melanoma it was 29.1%. Also, the growth was 55.5% in the assay on LOX IMVI melanoma; 51.7% in the assay on SK-MEL-28 melanoma; 19.9% in the assay with SK-MEL-2 melanoma; 75.9% with SN12C renal; 34.3% in the assay on UO-31 renal; 93.7% with TK-10 renal. Also, the growth is 49.8% in the assay on ACHN renal; 55.9% in the assay on CAKI-1 renal; -1.24% (active) in the assay with A498 renal; 85.7% in the assay on CCRF-CEM leukemia; 101% in the assay with MOLT-4 leukemia; 18.1% in the assay with SR leukemia.

The values are drawn from PubChem BioAssay (NCI).
